This passage reports potency estimated from few doses results from article PMC11062922 (Nature Chemical Biology, 2023).

Read-outs that look alike come from different tables or passages of the source.

What all share (set-up): species or system human, MV4-11 + K-562 + COLO205 + SK-N-BE2 + OVCAR-8
One test concerns ACVR1B. The note with it: read-out: apparent Kd; compound concentrations:100 nM and 1000 nM (sheet 'Samples'); n = 1.
The next test deals with PRKD2. The note with it: read-out: apparent Kd; compound concentrations:100 nM and 1000 nM (sheet 'Samples'); n = 1.
The next test deals with PRKD3. The note with it: read-out: apparent Kd; compound concentrations:100 nM and 1000 nM (sheet 'Samples'); n = 1.
The test system of the next test is ADCK3. The note with it: read-out: apparent Kd, compound concentrations: 100 nM and 1000 nM (sheet 'Samples'), n = 1.
A further test deals with CSNK1A1. The note with it: read-out: apparent Kd; compound concentrations: 100 nM and 1000 nM (sheet 'Samples'), CATDS: 0.108738920150242; n = 1.
The test system of a further test is CSNK1D. The note with it: read-out: apparent Kd; compound concentrations: 100 nM and 1000 nM (sheet 'Samples'), CATDS: 0.110076630605661; n = 1.
In the next test the test system is CSNK1E. The note with it: read-out: apparent Kd, compound concentrations: 100 nM and 1000 nM (sheet 'Samples'), n = 1.
In the next test the test system is ILK. The note with it: read-out: apparent Kd; compound concentrations: 100 nM and 1000 nM (sheet 'Samples'), CATDS: 9.4718278447494406E-2; n = 1.
The next test concerns LIMK1. The note with it: read-out: apparent Kd; compound concentrations: 100 nM and 1000 nM (sheet 'Samples'), CATDS: 4.5083762748743803E-2; n = 1.
The next test deals with MAP2K2. The note with it: read-out: apparent Kd, compound concentrations: 100 nM and 1000 nM (sheet 'Samples'), n = 1.
For the next test, the system named is MAPK10. The note with it: read-out: apparent Kd; compound concentrations: 100 nM and 1000 nM (sheet 'Samples'), CATDS: 5.09024054826294E-2; n = 1.
Another test deals with MAPK14. The note with it: read-out: apparent Kd; compound concentrations: 100 nM and 1000 nM (sheet 'Samples'), CATDS: 0.11352717514973699; n = 1.
Another test deals with MAPK9. The note with it: read-out: apparent Kd; compound concentrations: 100 nM and 1000 nM (sheet 'Samples'), CATDS: 5.50671155445017E-2; n = 1.
A further test deals with MAPKAPK2. The note with it: read-out: apparent Kd; compound concentrations: 100 nM and 1000 nM (sheet 'Samples'), CATDS: 5.16854933400041E-2; n = 1.
The test system of the next test is NNT. The note with it: read-out: apparent Kd, compound concentrations: 100 nM and 1000 nM (sheet 'Samples'), n = 1.
The next test concerns PRKAG1. The note with it: read-out: apparent Kd; compound concentrations: 100 nM and 1000 nM (sheet 'Samples'), CATDS: 9.6836813668462501E-2; n = 1.
The test system of a further test is VDAC3. The note with it: read-out: apparent Kd; compound concentrations: 100 nM and 1000 nM (sheet 'Samples'), CATDS: 4.4921279998790198E-2; n = 1.
The subject of the next test is BRAF. The note with it: read-out: apparent Kd; compound concentrations: 100 nM and 1000 nM (sheet 'Samples'), CATDS: 0.639948734699749; n = 1.
The next test relates to MAP2K5. The note with it: read-out: apparent Kd; compound concentrations: 100 nM and 1000 nM (sheet 'Samples'), CATDS: 0.203043275988008; n = 1.
For the next test, the system named is PTK6. The note with it: read-out: apparent Kd; compound concentrations: 100 nM and 1000 nM (sheet 'Samples'), CATDS: 0.17376653089903399; n = 1.
Another test concerns RIPK3. The note with it: read-out: apparent Kd; compound concentrations: 100 nM and 1000 nM (sheet 'Samples'), CATDS: 9.1073681697651607E-2; n = 1.
In a further test the test system is TESK1. The note with it: read-out: apparent Kd; compound concentrations: 100 nM and 1000 nM (sheet 'Samples'), CATDS: 9.2639666275084007E-2; n = 1.
A further test deals with ZAK. The note with it: read-out: apparent Kd; compound concentrations: 100 nM and 1000 nM (sheet 'Samples'), CATDS: 0.21269926478279999; n = 1.
The next test concerns GSK3A. The note with it: read-out: apparent Kd; compound concentrations: 100 nM and 1000 nM (sheet 'Samples'), CATDS: 0.39261135326021201; n = 1.
The test system of the next test is GSK3B. The note with it: read-out: apparent Kd; compound concentrations: 100 nM and 1000 nM (sheet 'Samples'), CATDS: 0.34419414793352499; n = 1.
For another test, the system named is ADCK1. The note with it: read-out: apparent Kd; compound concentrations: 100 nM and 1000 nM (sheet 'Samples'), CATDS: 0.14545775949077999; n = 1.
The next test has as its system CAMK4. The note with it: read-out: apparent Kd, compound concentrations: 100 nM and 1000 nM (sheet 'Samples'), n = 1.
The subject of a further test is FLT3. The note with it: read-out: apparent Kd; compound concentrations: 100 nM and 1000 nM (sheet 'Samples'), CATDS: 0.830735386752396; n = 1.
The subject of a further test is PDGFRB. The note with it: read-out: apparent Kd; compound concentrations: 100 nM and 1000 nM (sheet 'Samples'), CATDS: 0.32052418925239901; n = 1.
The next test deals with AKT2. The note with it: read-out: apparent Kd; compound concentrations: 100 nM and 1000 nM (sheet 'Samples'), CATDS: 6.9315360856789104E-2; n = 1.
The next test deals with ATM. The note with it: read-out: apparent Kd; compound concentrations: 100 nM and 1000 nM (sheet 'Samples'), CATDS: 0.21297510466852801; n = 1.
A further test deals with CDK6. The note with it: read-out: apparent Kd; compound concentrations: 100 nM and 1000 nM (sheet 'Samples'), CATDS: 7.4930063387868798E-2; n = 1.
The next test has as its system CDKL5. The note with it: read-out: apparent Kd; compound concentrations: 100 nM and 1000 nM (sheet 'Samples'), CATDS: 9.7869696626463096E-2; n = 1.
The test system of a further test is CSNK2A1;CSNK2A3. The note with it: read-out: apparent Kd; compound concentrations: 100 nM and 1000 nM (sheet 'Samples'), CATDS: 6.2096943354302901E-2; n = 1.
The next test has as its system MAP2K1. The note with it: read-out: apparent Kd; compound concentrations: 100 nM and 1000 nM (sheet 'Samples'), CATDS: 6.2459835665012599E-2; n = 1.
A further test relates to NQO1. The note with it: read-out: apparent Kd; compound concentrations: 100 nM and 1000 nM (sheet 'Samples'), CATDS: 8.3466895844620997E-2; n = 1.
Another test concerns RIOK2. The note with it: read-out: apparent Kd; compound concentrations: 100 nM and 1000 nM (sheet 'Samples'), CATDS: 6.3640535742752496E-2; n = 1.

As to `Cc1cccc(-c2cc(Nc3ccncc3)c3ccccc3n2)n1` [GSK223675A], the figures for the potency estimated from few doses in the test with ACVR1B, with PRKD2 and in the test with PRKD3 were 21.7 nM, 293 nM and 590 nM, respectively.

Turning to `Cl.Fc1ccc(-c2nc3n(c2-c2ccncc2)CCS3)cc1` [SKF-86002-A2], the potency estimated from few doses with ADCK3 (CATDS: 0.13841841759658599) was 74.5 nM; in the test with CSNK1A1, 113 nM; in the test with CSNK1D, 110 nM; with CSNK1E (CATDS: 0.12792065759961399), 84.8 nM; with ILK, 148 nM; with LIMK1, 1770 nM. Also, the potency estimated from few doses is 125 nM with MAP2K2 (CATDS: 0.102896761563019); 946 nM in the test on MAPK10; 104 nM in the test with MAPK14; 681 nM in the test on MAPK9; 885 nM in the test with MAPKAPK2; 1550 nM in the test on NNT (CATDS: 4.6144486459290798E-2). The potency estimated from few doses is 141 nM in the test on PRKAG1 and 1810 nM in the test with VDAC3.

Take `CCCS(=O)(=O)Nc1ccc(F)c(-n2cc(-c3cncc(OC)c3)nn2)c1F` [BI00865461]: the potency estimated from few doses in the test with ADCK3 (CATDS: 9.7263378995511504E-2) was 1210 nM; in the test with BRAF, 7.45 nM; in the test with MAP2K5 it was 70.4 nM; with PTK6 it was 108 nM; in the test on RIPK3 it was 1790 nM; in the test with TESK1, 1610 nM. For the same molecule, in the test with ZAK, the potency estimated from few doses was 62.5 nM.

Take `Cc1ccc(C)c(C2=C(c3cn(C)c4ccccc34)C(=O)NC2=O)c1` [RO0317699-000]: the potency estimated from few doses in the test on ADCK3 (CATDS: 0.28187952548436401) is 629 nM; with GSK3A, 316 nM; in the test on GSK3B, 404 nM.

On to `COc1cc(Nc2ncc(-c3ccccc3)o2)cc(OC)c1` [GW631581B], for which the potency estimated from few doses with ADCK1 is 1650 nM; in the test on CAMK4 (CATDS: 0.15107138054909999), 1410 nM; with FLT3, 8.16 nM; with MAP2K2 (CATDS: 0.139234608718731) it was 2010 nM; with PDGFRB, 85.4 nM.

For `Cc1nc(-c2ccccc2)n2nc(NCCCN3CCOCC3)ncc12` [GW874091X], the potency estimated from few doses is 915 nM with ADCK3 (CATDS: 9.8029447870553399E-2); 1850 nM in the test on AKT2; 287 nM in the test on ATM; 1460 nM in the test with CAMK4 (CATDS: 7.7064865846565897E-2); 1550 nM in the test on CDK6; 917 nM in the test on CDKL5. Moreover, the potency estimated from few doses in the test with CSNK1E (CATDS: 6.4509222244259798E-2) is 2210 nM; with CSNK2A1;CSNK2A3, 2450 nM; with MAP2K1 it was 2410 nM; in the test on MAP2K2 (CATDS: 6.9306858675437497E-2), 1850 nM; in the test on NNT (CATDS: 7.4633464586539203E-2) it was 1560 nM; with NQO1, 1240 nM. In addition, the potency estimated from few doses in the test on RIOK2 is 2290 nM.
